# In PMC11062922 (Nature Chemical Biology, 2023):
# Read-outs that look alike come from different tables or passages of the source.
# What was measured:
# MAP4K2 = details: read-out: apparent Kd, n = 1
# MARK3 = details: read-out: apparent Kd, n = 1
# [1] = compound concentrations:100 nM and 1000 nM (sheet 'Lestaurtinib' of Supplementary Table 1),run:Lestaurtinib_02572_R1,Plate:MR015
# [2] = compound concentrations:100 nM and 1000 nM (sheet 'Lestaurtinib' of Supplementary Table 1),run:Lestaurtinib_02577_R1,Plate:MR016
# [3] = compound concentrations:100 nM and 1000 nM (sheet 'Lestaurtinib' of Supplementary Table 1),run:Lestaurtinib_02577_R3,Plate:MR016
# [4] = compound concentrations:100 nM and 1000 nM (sheet 'Lestaurtinib' of Supplementary Table 1),run:Lestaurtinib_02584_R3,Plate:MR017
# [5] = compound concentrations:100 nM and 1000 nM (sheet 'Lestaurtinib' of Supplementary Table 1),run:Lestaurtinib_02601_R2,Plate:MR018
# [6] = compound concentrations:100 nM and 1000 nM (sheet 'Lestaurtinib' of Supplementary Table 1),run:Lestaurtinib_02606_R2,Plate:MR019
substance,measurement,setting,value
Lestaurtinib,potency estimated from few doses,"MAP4K2; compound concentrations:100 nM and 1000 nM (sheet 'Lestaurtinib' of Supplementary Table 1),run:Lestaurtinib_02566_R3,Plate:MR014",159 nM
same,potency estimated from few doses,MAP4K2; [1],196 nM
same,potency estimated from few doses,"MAP4K2; compound concentrations:100 nM and 1000 nM (sheet 'Lestaurtinib' of Supplementary Table 1),run:Lestaurtinib_02572_R3,Plate:MR015",235 nM
same,potency estimated from few doses,MAP4K2; [2],199 nM
same,potency estimated from few doses,MAP4K2; [3],131 nM
same,potency estimated from few doses,MAP4K2; [4],245 nM
same,potency estimated from few doses,MAP4K2; [5],153 nM
same,potency estimated from few doses,"MAP4K2; compound concentrations:100 nM and 1000 nM (sheet 'Lestaurtinib' of Supplementary Table 1),run:Lestaurtinib_02606_R1,Plate:MR019",184 nM
same,potency estimated from few doses,MAP4K2; [6],278 nM
same,potency estimated from few doses,"MAP4K2; compound concentrations:100 nM and 1000 nM (sheet 'Lestaurtinib' of Supplementary Table 1),run:Lestaurtinib_02606_R3,Plate:MR019",191 nM
same,potency estimated from few doses,"MAP4K2; compound concentrations:100 nM and 1000 nM (sheet 'Lestaurtinib' of Supplementary Table 1),run:Lestaurtinib_02724_R1,Plate:MR021",279 nM
same,potency estimated from few doses,"MAP4K2; compound concentrations:100 nM and 1000 nM (sheet 'Lestaurtinib' of Supplementary Table 1),run:Lestaurtinib_02724_R2,Plate:MR021",279 nM
same,potency estimated from few doses,"MAP4K2; compound concentrations:100 nM and 1000 nM (sheet 'Lestaurtinib' of Supplementary Table 1),run:Lestaurtinib_02724_R3,Plate:MR021",269 nM
same,potency estimated from few doses,"MAP4K2; compound concentrations:100 nM and 1000 nM (sheet 'Lestaurtinib' of Supplementary Table 1),run:Lestaurtinib_02741_R1,Plate:MR023",191 nM
same,potency estimated from few doses,"MAP4K2; compound concentrations:100 nM and 1000 nM (sheet 'Lestaurtinib' of Supplementary Table 1),run:Lestaurtinib_02741_R3,Plate:MR023",237 nM
same,potency estimated from few doses,"MAP4K2; compound concentrations:100 nM and 1000 nM (sheet 'Lestaurtinib' of Supplementary Table 1),run:Lestaurtinib_02748_R2,Plate:MR024",289 nM
same,potency estimated from few doses,"MAP4K2; compound concentrations:100 nM and 1000 nM (sheet 'Lestaurtinib' of Supplementary Table 1),run:Lestaurtinib_02752_R2,Plate:MR025",134 nM
same,potency estimated from few doses,"MAP4K2; compound concentrations:100 nM and 1000 nM (sheet 'Lestaurtinib' of Supplementary Table 1),run:Lestaurtinib_02752_R3,Plate:MR025",136 nM
same,potency estimated from few doses,"MAP4K2; compound concentrations:100 nM and 1000 nM (sheet 'Lestaurtinib' of Supplementary Table 1),run:Lestaurtinib_02765_R2,Plate:MR026",199 nM
same,potency estimated from few doses,"MAP4K2; compound concentrations:100 nM and 1000 nM (sheet 'Lestaurtinib' of Supplementary Table 1),run:Lestaurtinib_02765_R3,Plate:MR026",158 nM
same,potency estimated from few doses,"MAP4K2; compound concentrations:100 nM and 1000 nM (sheet 'Lestaurtinib' of Supplementary Table 1),run:Lestaurtinib_02766_R2,Plate:MR027",220 nM
same,potency estimated from few doses,"MAP4K2; compound concentrations:100 nM and 1000 nM (sheet 'Lestaurtinib' of Supplementary Table 1),run:Lestaurtinib_02766_R3,Plate:MR027",231 nM
same,potency estimated from few doses,"MAP4K2; compound concentrations:100 nM and 1000 nM (sheet 'Lestaurtinib' of Supplementary Table 1),run:Lestaurtinib_02768_R1,Plate:MR028",190 nM
same,potency estimated from few doses,"MAP4K2; compound concentrations:100 nM and 1000 nM (sheet 'Lestaurtinib' of Supplementary Table 1),run:Lestaurtinib_02768_R3,Plate:MR028",196 nM
same,potency estimated from few doses,"MAP4K2; compound concentrations:100 nM and 1000 nM (sheet 'Lestaurtinib' of Supplementary Table 1),run:Lestaurtinib_02795_R1,Plate:MR022",199 nM
same,potency estimated from few doses,"MAP4K2; compound concentrations:100 nM and 1000 nM (sheet 'Lestaurtinib' of Supplementary Table 1),run:Lestaurtinib_02795_R2,Plate:MR022",146 nM
same,potency estimated from few doses,"MAP4K2; compound concentrations:100 nM and 1000 nM (sheet 'Lestaurtinib' of Supplementary Table 1),run:Lestaurtinib_02795_R3,Plate:MR022",377 nM
same,potency estimated from few doses,"MAP4K2; compound concentrations:100 nM and 1000 nM (sheet 'Lestaurtinib' of Supplementary Table 1),run:Lestaurtinib_02802_R3,Plate:MR029",290 nM
same,potency estimated from few doses,"MAP4K2; compound concentrations:100 nM and 1000 nM (sheet 'Lestaurtinib' of Supplementary Table 1),run:Lestaurtinib_02896_R2,Plate:MR030",215 nM
same,potency estimated from few doses,"MAP4K2; compound concentrations:100 nM and 1000 nM (sheet 'Lestaurtinib' of Supplementary Table 1),run:Lestaurtinib_03172_R2,Plate:MR031",295 nM
same,potency estimated from few doses,"MAP4K2; compound concentrations:100 nM and 1000 nM (sheet 'Lestaurtinib' of Supplementary Table 1),run:Lestaurtinib_03172_R3,Plate:MR031",235 nM
same,potency estimated from few doses,"MAP4K2; compound concentrations:100 nM and 1000 nM (sheet 'Lestaurtinib' of Supplementary Table 1),run:Lestaurtinib_03252_R1,Plate:MR032",130 nM
same,potency estimated from few doses,"MAP4K2; compound concentrations:100 nM and 1000 nM (sheet 'Lestaurtinib' of Supplementary Table 1),run:Lestaurtinib_03260_R1,Plate:MR033",372 nM
same,potency estimated from few doses,"MAP4K2; compound concentrations:100 nM and 1000 nM (sheet 'Lestaurtinib' of Supplementary Table 1),run:Lestaurtinib_03260_R3,Plate:MR033",228 nM
same,potency estimated from few doses,"MARK3; compound concentrations:100 nM and 1000 nM (sheet 'Lestaurtinib' of Supplementary Table 1),run:Lestaurtinib_02364_R1,Plate:MR002",132 nM
same,potency estimated from few doses,"MARK3; compound concentrations:100 nM and 1000 nM (sheet 'Lestaurtinib' of Supplementary Table 1),run:Lestaurtinib_02364_R3,Plate:MR002",180 nM
same,potency estimated from few doses,"MARK3; compound concentrations:100 nM and 1000 nM (sheet 'Lestaurtinib' of Supplementary Table 1),run:Lestaurtinib_02367_R1,Plate:MR003",92.8 nM
same,potency estimated from few doses,"MARK3; compound concentrations:100 nM and 1000 nM (sheet 'Lestaurtinib' of Supplementary Table 1),run:Lestaurtinib_02367_R2,Plate:MR003",160 nM
same,potency estimated from few doses,"MARK3; compound concentrations:100 nM and 1000 nM (sheet 'Lestaurtinib' of Supplementary Table 1),run:Lestaurtinib_02381_R1,Plate:MR004",132 nM
same,potency estimated from few doses,"MARK3; compound concentrations:100 nM and 1000 nM (sheet 'Lestaurtinib' of Supplementary Table 1),run:Lestaurtinib_02381_R2,Plate:MR004",167 nM
same,potency estimated from few doses,"MARK3; compound concentrations:100 nM and 1000 nM (sheet 'Lestaurtinib' of Supplementary Table 1),run:Lestaurtinib_02407_R1,Plate:MR005",160 nM
same,potency estimated from few doses,"MARK3; compound concentrations:100 nM and 1000 nM (sheet 'Lestaurtinib' of Supplementary Table 1),run:Lestaurtinib_02407_R2,Plate:MR005",151 nM
same,potency estimated from few doses,"MARK3; compound concentrations:100 nM and 1000 nM (sheet 'Lestaurtinib' of Supplementary Table 1),run:Lestaurtinib_02422_R1,Plate:MR006",169 nM
same,potency estimated from few doses,"MARK3; compound concentrations:100 nM and 1000 nM (sheet 'Lestaurtinib' of Supplementary Table 1),run:Lestaurtinib_02422_R2,Plate:MR006",52.3 nM
same,potency estimated from few doses,"MARK3; compound concentrations:100 nM and 1000 nM (sheet 'Lestaurtinib' of Supplementary Table 1),run:Lestaurtinib_02437_R1,Plate:MR007",151 nM
same,potency estimated from few doses,"MARK3; compound concentrations:100 nM and 1000 nM (sheet 'Lestaurtinib' of Supplementary Table 1),run:Lestaurtinib_02437_R2,Plate:MR007",133 nM
same,potency estimated from few doses,"MARK3; compound concentrations:100 nM and 1000 nM (sheet 'Lestaurtinib' of Supplementary Table 1),run:Lestaurtinib_02437_R3,Plate:MR007",23.2 nM
same,potency estimated from few doses,"MARK3; compound concentrations:100 nM and 1000 nM (sheet 'Lestaurtinib' of Supplementary Table 1),run:Lestaurtinib_02438_R1,Plate:MR008",196 nM
same,potency estimated from few doses,"MARK3; compound concentrations:100 nM and 1000 nM (sheet 'Lestaurtinib' of Supplementary Table 1),run:Lestaurtinib_02438_R2,Plate:MR008",160 nM
same,potency estimated from few doses,"MARK3; compound concentrations:100 nM and 1000 nM (sheet 'Lestaurtinib' of Supplementary Table 1),run:Lestaurtinib_02443_R1,Plate:MR009",202 nM
same,potency estimated from few doses,"MARK3; compound concentrations:100 nM and 1000 nM (sheet 'Lestaurtinib' of Supplementary Table 1),run:Lestaurtinib_02443_R2,Plate:MR009",181 nM
same,potency estimated from few doses,"MARK3; compound concentrations:100 nM and 1000 nM (sheet 'Lestaurtinib' of Supplementary Table 1),run:Lestaurtinib_02443_R3,Plate:MR009",217 nM
same,potency estimated from few doses,"MARK3; compound concentrations:100 nM and 1000 nM (sheet 'Lestaurtinib' of Supplementary Table 1),run:Lestaurtinib_02473_R3,Plate:MR010",98.5 nM
same,potency estimated from few doses,"MARK3; compound concentrations:100 nM and 1000 nM (sheet 'Lestaurtinib' of Supplementary Table 1),run:Lestaurtinib_02482_R2,Plate:MR011",158 nM
same,potency estimated from few doses,"MARK3; compound concentrations:100 nM and 1000 nM (sheet 'Lestaurtinib' of Supplementary Table 1),run:Lestaurtinib_02482_R3,Plate:MR011",140 nM
same,potency estimated from few doses,"MARK3; compound concentrations:100 nM and 1000 nM (sheet 'Lestaurtinib' of Supplementary Table 1),run:Lestaurtinib_02487_R1,Plate:MR012",153 nM
same,potency estimated from few doses,"MARK3; compound concentrations:100 nM and 1000 nM (sheet 'Lestaurtinib' of Supplementary Table 1),run:Lestaurtinib_02487_R2,Plate:MR012",200 nM
same,potency estimated from few doses,"MARK3; compound concentrations:100 nM and 1000 nM (sheet 'Lestaurtinib' of Supplementary Table 1),run:Lestaurtinib_02487_R3,Plate:MR012",172 nM
same,potency estimated from few doses,"MARK3; compound concentrations:100 nM and 1000 nM (sheet 'Lestaurtinib' of Supplementary Table 1),run:Lestaurtinib_02496_R2,Plate:MR013",153 nM
same,potency estimated from few doses,"MARK3; compound concentrations:100 nM and 1000 nM (sheet 'Lestaurtinib' of Supplementary Table 1),run:Lestaurtinib_02496_R3,Plate:MR013",146 nM
same,potency estimated from few doses,"MARK3; compound concentrations:100 nM and 1000 nM (sheet 'Lestaurtinib' of Supplementary Table 1),run:Lestaurtinib_02566_R1,Plate:MR014",140 nM
same,potency estimated from few doses,MARK3; [1],140 nM
same,potency estimated from few doses,"MARK3; compound concentrations:100 nM and 1000 nM (sheet 'Lestaurtinib' of Supplementary Table 1),run:Lestaurtinib_02572_R2,Plate:MR015",162 nM
same,potency estimated from few doses,MARK3; [2],158 nM
same,potency estimated from few doses,"MARK3; compound concentrations:100 nM and 1000 nM (sheet 'Lestaurtinib' of Supplementary Table 1),run:Lestaurtinib_02577_R2,Plate:MR016",224 nM
same,potency estimated from few doses,MARK3; [3],259 nM
same,potency estimated from few doses,MARK3; [4],211 nM
same,potency estimated from few doses,MARK3; [5],184 nM
same,potency estimated from few doses,MARK3; [6],131 nM
